Screens: PubChem, Center for Chemical Genomics, University of Michigan
HIV TAR-Tat: HIV-1 TAR-Tat binding disruption | HIV-1 TAR RNA, Tat peptide displacement FRET; hits give high values | z-score (concentration not given with the values) | 100,000 compounds, 0.6% hits | AID 1259389; active = z-score of 3 or more in at least 2 runs
CDC25B-CDK2 inh: human CDC25B-CDK2/CyclinA binding inhibition | z-score (concentration not given with the values) | AID 1259370 | HTRF CDC25B-CDK2/CyclinA binding, anti-His/anti-Flag; hits give high values | 94,000 compounds, 0.72% hits | P30305+P24941; in the data active = z-score above about 3.2
Starred values were filed as active, the others as inactive; . = not tested or not shown; ! = repeats disagree. This is a sample that favours compounds with a hit; in the whole collection about 0.93% have one here.

SMILES	HIV TAR-Tat	CDC25B-CDK2 inh
CCCCC1(C)OC(=O)C(=Cc2cc3c(cc2[N+](=O)[O-])OCO3)C(=O)O1 (configuration not stated)	.	20*
CCNc1cc(N2CCOCC2)c2noc3c2c1C(=O)c1ccccc1-3	11*	1.2
COc1cc(CNCCSc2nnnn2C)cc(Br)c1OCc1ccc(F)cc1	1.5	1.4
c1ccc(-c2nnn3c2nc(NCc2ccc4c(c2)OCO4)c2ccccc23)cc1	-0.92	-0.76
Cc1ccc(C2NC(=O)c3n[nH]c(-c4ccco4)c32)cc1 (configuration not stated)	-3.5	-0.08
Cc1[nH]nc(-n2cnnc2)c1NC(=O)C(C)C	1	-0.9
C/C(CC(C)(C)Nc1ccccc1)=N\O	.	14*
CC(C)CNC(=O)N1CC2CCCN2c2ccccc21 (configuration not stated)	-5.1	1.9
CC(=O)Cc1nsc(Nc2ccc(C)cc2C)n1	.	0.1
O=CC(C=Nc1ccc(Cl)cn1)[N+](=O)[O-] (configuration not stated)	.	4.3*
CCOC(=O)Cc1nnnn1C	.	-1.4
CC1(C)N=C(N)NC(Nc2cccc(Cl)c2)=N1	.	1.4
NNC(=O)c1csc(-c2cccc(-n3cccc3)c2)n1	.	17*
Oc1ccc(Cl)cc1C=Nc1ccc2cn[nH]c2c1	.	9.1*
COc1ccc(CNS(=O)(=O)c2cn(C)cn2)cc1	1.8	.
Cc1ccc(-c2[nH]nc3nc(-c4ccc(O)c(O)c4)cc(C(=O)O)c23)cc1	20*	-0.27
CCC1CN(C(=O)Nc2ccc3c(c2)OCCO3)c2ccccc2S1 (configuration not stated)	1.3	.
CC1CCC(NS(=O)(=O)c2ccc3[nH]c(=O)ccc3c2)CC1 (configuration not stated)	32*	.
CSc1ccc(CNC(=O)c2cnc3sc4c(n3c2=O)CCCC4)cc1	1.5	.
O=C1NC(c2cccc(O)c2)c2c1n[nH]c2-c1ccco1 (configuration not stated)	-0.63	2.3
Cc1ccc2[nH]c3c(=O)n(CCN4CCCCC4C)cnc3c2c1 (configuration not stated)	1	-1.3
Cc1nnc2c(Nc3ccc(O)cc3)nc3ccccc3n12	7.2*	-1.6
Cc1c(C(=O)O)c(O)cc2c1C(=O)c1c(O)c([C@H]3O[C@H](CO)[C@@H](O)[C@H](O)[C@H]3O)c(O)c(O)c1C2=O	8.5*	.
O=C(CCc1nc(-c2ccco2)no1)Nc1ccncc1	1.2	6.6
Cc1cc(C)c2c(-n3cccc3)nn(CCCC(=O)NC3CCCC3)c2n1	-0.07	.
SMILES	HIV TAR-Tat	CDC25B-CDK2 inh
CC(CS(=O)(=O)c1ccc2c(c1)NC(=O)CS2)C(=O)NCc1ccco1 (configuration not stated)	5.3*	.
COc1ccccc1C1Oc2ccccc2C2CC(c3cccnc3)=NN21 (configuration not stated)	3.5*	-0.43
CN(C)c1cc(-c2cccc([N+](=O)[O-])c2)oc(=O)c1Cl	.	-1.3
CCCCn1c(CN2CCN(c3ccccc3F)CC2)nc2c1c(=O)n(C)c(=O)n2C	0.58	0.97
CCOc1c(C(=O)OC)sc2ccc(N)cc12	-1.9	7.7*
O=c1cccc2ccc(O)c(O)c2c1O	25*	.
COc1ccc(OC)c(NC(=O)c2[nH]nc3c2CSc2ccccc2-3)c1	2.1	.
O=C1c2ccccc2C(Nc2cccnc2)N1c1cccnc1 (configuration not stated)	-0.44	-0.21
Cc1c(C(=O)O)sc2ncnc(NCC3CCCO3)c12 (configuration not stated)	2.1	.
O=C(O)CSc1cccc2cccc(C(=O)O)c12	1.1	0.74
Nc1nc2c(s1)c(=O)[nH]c(=O)n2-c1ccccc1	1.2	0.38
O=C(NC1CCSC1=O)c1ccc(-c2ccccc2)cc1 (configuration not stated)	2	-3.2
CCOC(=O)c1sc(NC(=O)c2noc(C)c2[N+](=O)[O-])c(C(=O)OCC)c1C	.	-2.2
N#CC1=C2SCN(c3ccccc3F)CN2C(=O)CC1c1cccc(Br)c1 (configuration not stated)	-1	2.7
O=C(/C=C/c1cccs1)Nc1ccc(F)cc1	.	0.04
CC1CCCCC1NC(=O)C1(C)Cn2c(cc3occc32)C(=O)N1c1ccc(Cl)cc1 (configuration not stated)	7.6*	.
CCCCCNC(=O)c1ccc(Cn2c(=S)[nH]c3ccccc3c2=O)cc1	.	-1.1
O=C(CSc1nc2ccc(NC(=O)c3ccco3)cc2s1)Nc1nccs1	0.7	0.57
O=C(CN1C(=O)c2ccc([N+](=O)[O-])cc2C1=O)Nc1ccc2ccccc2c1	.	6.7*
CC1(C)CC[C@]2(C(=O)O)CC[C@]3(C)C(=CC[C@@H]4[C@@]5(C)CC[C@H](O)C(C)(C)[C@@H]5CC[C@]43C)[C@@H]2C1	3.4	.
O=c1[nH]c(-c2cc(Br)ccc2O)nc2c1Cc1cc(F)ccc1O2	-0.13	-0.56
COc1ccc(/C=C/C(=O)CC(=O)/C=C/c2cccc(O)c2OC)cc1O	16*	.
Oc1cccc(Nc2nc(-c3cccnc3)cs2)c1	2.8	-1.4
CSc1cccc(NC(=O)CSc2nc(-c3ccc(Cl)cc3)nc3cc(=O)[nH]n23)c1	18*	.
COc1cccc2c1Oc1ncccc1NC2	0.72	8.6*
SMILES	HIV TAR-Tat	CDC25B-CDK2 inh
O=C(CCc1nc2sc3c(c2c(=O)[nH]1)CCCCC3)NC1CCCCC1	-0.45	.
Cc1ccc2c(c1)NC(c1cccnc1)=NC(c1ccccc1)=N2	0.13	-0.48
O=C(c1cccs1)N1CCN(CCOc2ccccc2)CC1	.	4.3
Cc1ccc(CNc2ccc3c(c2)nc(C)n3C)cc1	1.1	-1.8
O=c1c(Nc2ccccc2F)c(-c2ccc3c(c2)CCCC3)c1=O	1.1	.
O=C(c1ccc2c(c1)C(=O)c1ccccc1-2)c1ccccc1Br	.	-1.4
Cc1nnc(N2CCCC2)c2c1nnn2Cc1ccc(F)cc1	0.85	0.03
Oc1c(Cl)cc(Cl)cc1C=Nc1cccnc1	.	-0.54
CC(C)Cn1cc(NC(=O)Nc2ccc(Br)cc2F)c2ccccc2c1=O	-0.05	14*
O=C1CC(c2ccco2)Cc2[nH]c(=O)c(-c3nc(-c4ccc(Oc5ccccc5)cc4)cs3)cc21 (configuration not stated)	0.71	16
Clc1cccc(-c2noc3ncnc(NCc4ccco4)c23)c1	-0.37	.
N#CC1=C2SCN(c3ccccc3)CN2C(=O)CC1c1ccc(Br)cc1 (configuration not stated)	-4.1	4*
Cc1c(C(=O)NCCCN2CCOCC2)oc2ccc3c(c12)C(O)CC1(CCCCC1)O3 (configuration not stated)	2	.
O=C1c2ccccc2-c2onc3c(N4CCOCC4)cc(Nc4ccc(F)cc4)c1c23	1.1	13*
Cn1c(=O)[nH]c(=O)c2c1nc(N1CCC(C(N)=O)CC1)n2CCSc1nc2ccccc2o1	.	1.9
COc1ccc(NS(=O)(=O)c2ccc3c4c(cccc24)C(=O)N3)cc1	2.2	-0.99
